A selection: hits, their analogues and other compounds. The true share with any hit is near 4.1%.
MBD2 inh: inhibitors of MBD2 binding to methylated DNA, primary screen, biochemical, TR-FRET, DNA-binding domain, human; Methyl-CpG-binding domain protein 2 (Homo sapiens), Q9UBB5; MBD2 binding to methylated oligonucleotide; inhibition, % at 4.4 µM; hit rate 0.31% among 370,000; AID 686964, 2013; in the data active = inhibition above about 13%
PRMT1 FP inh: PRMT1 methyltransferase inhibitors, primary screen, biochemical, fluorescence polarization; inhibition, % at 2.79 µM; recombinant PRMT1, activity-based probe fluorescence polarization; hit rate 1.3% among 370,000; AID 652257, 2013;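 active = inhibition above about 21% made by adding two undisclosed values, limit read from the data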
Target sequence (Q99873 whole entry, looked up): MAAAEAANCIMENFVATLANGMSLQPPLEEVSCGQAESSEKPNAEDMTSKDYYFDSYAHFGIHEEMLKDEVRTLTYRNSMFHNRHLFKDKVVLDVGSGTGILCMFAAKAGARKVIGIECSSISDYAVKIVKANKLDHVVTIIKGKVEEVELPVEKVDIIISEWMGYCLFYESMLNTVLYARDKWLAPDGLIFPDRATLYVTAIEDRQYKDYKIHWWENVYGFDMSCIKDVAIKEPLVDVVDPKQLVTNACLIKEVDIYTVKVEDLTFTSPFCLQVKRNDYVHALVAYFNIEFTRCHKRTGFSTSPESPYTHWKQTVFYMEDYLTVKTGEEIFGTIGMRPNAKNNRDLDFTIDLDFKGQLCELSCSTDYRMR
UHRF1 binding: UHRF1 methylated DNA binding inhibitors, primary screen, counter-screen for MBD2 inhibitor project, biochemical, TR-FRET, human UHRF1, single concentration; E3 ubiquitin-protein ligase UHRF1 (Homo sapiens), Q96T88; UHRF1 binding to methylated oligo; inhibition, % at 4.4 µM; hit rate 0.75% among 370,000;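 also: UHRF1 SRA domain binding a hemimethylated CpG hairpin DNA probe; 0% = median of test compound wells and 100% = reference inhibitor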
LEDGF integ inh: blockers of LEDGF/p75-dependent integrase strand transfer – biochemical, TR-FRET, high throughput, primary screen. inhibition, % at 3.7 µM. HIV-1 integrase (with human LEDGF/p75). TR-FRET IN-LEDGF/p75 DNA integration, Eu/Cy5. hit rate 0.64% among 370,000;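 active = inhibition above the screen-wide mean plus 3 SD, cut at about 13% in these data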;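 also: signal is the Cy5 over europium emission ratio at 671 and 618 nm; 0% = plate median of compound wells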
ABHD5 PLIN5 PPI: ABHD5-PLIN5 interaction inhibitors, primary screen, cell lysate, split luciferase complementation, luminescence | Perilipin-5 (Homo sapiens) + 1-acylglycerol-3-phosphate O-acyltransferase ABHD5 (Homo … | Split G. princeps luciferase complementation, 4 h | AID 602281, 2012 | inhibition, % at 4 µM | hit rate 0.78% among 360,000;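 active = inhibition above the mean inhibition across every tested compound plus 3 SD, cut at about 22% in these data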;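 also: 0% = DMSO only wells and the 100% control is not disclosed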
rCAG binder: binders of r(CAG) RNA repeats, primary screen, biochemical, fluorescence; r(CAG) RNA repeat, TO-PRO-1 dye displacement fluorescence; inhibition, % at 3 µM; hit rate 1.3% among 370,000;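 active = inhibition above the plate cutoff, the mean of all test compounds on that plate plus 3 SD, cut at about 35% in these data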;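 also: 0% = DMSO alone and 100% = 100 µM mitoxantrone as full dye displacement; higher means more dye released from RNA so lower well fluorescence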
UHRF1 DNA bind: UHRF1 methylated DNA binding inhibitors, counter-screen for MBD2 inhibitor project, biochemical, TR-FRET, human UHRF1. shares compounds with MBD2 inh. UHRF1 binding to methylated oligonucleotide. inhibition, % at 4.4 µM. hit rate 25% among 1,000. AID 720530, 2013;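 also: UHRF1 SRA domain binding a labeled hemimethylated CpG hairpin DNA; 0% = vehicle only and 100% = reference inhibitor with vehicle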
MBD2 DBD conf: inhibitors of MBD2 binding to methylated DNA, confirmation, biochemical, TR-FRET, DNA-binding domain, human; AID 720531, 2013; TR-FRET MBD2-DBD binding to methylated oligonucleotide; inhibition, % at 4.4 µM; hit rate 26% among 1,000; shares compounds with MBD2 inh; in the data active = inhibition above about 14%
Active calls of the source: *; x = not tested or not shown; ! = a repeat was not active. Rule as the data show it, unless noted: active = inhibition above about 21%; inactive = the rest.

SMILES	MBD2 inh	PRMT1 FP inh	UHRF1 binding	LEDGF integ inh	ABHD5 PLIN5 PPI	rCAG binder	UHRF1 DNA bind	MBD2 DBD conf
Cc1ccc(N2C(=O)/C(=C/c3cccnc3)SC2=S)cc1	5	-2	1	-2	-2	1	x	x
CC1(C)C=Cc2ccc(O)c(C(=O)/C=C/c3ccccc3)c2O1	-6	-1	0	7	x	x	x	x
NS(=O)(=O)c1ccc(CCNC(=O)c2ccc3nccnc3c2)cc1	15*	9	18	3	2	20	34*	26*
CCCCNc1c(-c2ccc(OC)c(SC(C)CC)c2)nc2ccc(C)cn12 (centres undefined)	14*!	1	-2	1	2	-6	9	3
O=C1c2ccccc2-c2cccnc21	16*	-2	-11	2	-5	0	2	-5
CC1(C(=O)NS(=O)(=O)c2cccc(Cl)c2)CCN1C(=O)Cc1ccccc1 (centres undefined)	-4	-3	0	0	3	8	x	x
CN1C2=N[C@@H](c3ccccc3)CC(=O)N2/C(=C\c2ccccc2)[C@H]1c1ccccc1	22*	2	31*	12	x	x	9	8
Cc1cccc(NC(=O)CN2C(=O)N/C(=C\c3cccn3-c3cccc(C(=O)O)c3)C2=O)c1	-3	2	-1	10	9	33	x	x
CCOc1ccc(N2C(=O)CC(N3CCN(C(=O)CN4CCCC4)CC3)C2=O)cc1 (centres undefined)	-1	6	2	-1	11	2	x	x
Nc1nc(SCC(=O)N2CCN(c3ccc(F)cc3)CC2)n[nH]1	48*	-4	1	3	6	2	4	3
Nc1c(S(=O)(=O)c2cccs2)c2nc3ccccc3nc2n1Cc1ccccc1	5	7	9	6	-7	14	x	x
O=c1[nH]cnc2c1ncn2[C@H]1CC[C@@H](CO)O1	38*	0	23*	3	3	1	7	2
CCN(CC(=O)NC(C)(C)C)Cc1nc2c(Br)cc(Br)cc2c(=O)[nH]1	41*	-3	-2	9	1	0	5	2
O=S1(=O)CC(N2CCCC2)CN1 (centres undefined)	15*	-2	15	3	x	2	10	3
Cc1ccccc1S(=O)(=O)N1CCCc2nc(-c3ccccc3)ccc21	2	-4	-4	0	x	0	x	x
c1ccc(-c2cc(-c3nnc4sc(Cc5cccs5)nn34)[nH]n2)cc1	7	2	1	-1	x	15	x	x
C=CCCC1CN(Cc2ccc(OC)cc2)S(=O)(=O)c2c(cccc2N2CCCCC2)O1 (centres undefined)	6	2	-1	-2	x	2	x	x
O=[N+]([O-])c1ccc(OC2OCC(O)C(O)C2O)cc1 (centres undefined)	3	2	0	0	x	0	x	x
COC(=O)[C@]12C[C@H](CC(=O)N3CCC(c4ccccc4)CC3)C(=O)N(CCc3ccc(OC)c(OC)c3)C1=C[C@H](COCc1ccccc1)O[C@@H]2C	-3	2	2	0	x	14	x	x
Cc1ccc(-c2nc3ccccc3o2)cc1NC(=S)NC(=O)/C=C/c1ccco1	0	2	0	-1	4	25	x	x
COc1ccc(S(=O)(=O)N(C)C[C@@H]2Oc3cc(C#CC4CCCCC4)ccc3S(=O)(=O)N([C@@H](C)CO)C[C@@H]2C)cc1	17*	10	27*	-6	14	17	12	8
NS(=O)(=O)c1ccc(CCNC(=O)CCS(=O)(=O)c2ccc(Br)cc2)cc1	17*	-2	29*	0	-6	0	44*	30*
O=C(CSc1nnnn1-c1cccc2ccccc12)N1CCOCC1	-1	-1	4	5	-1	0	x	x
Cc1cc(C(=O)N2CCOCC2)c(C)o1	15*	4	22*	2	1	-1	8	3
CC1(C(=O)NCc2ccccc2)CN(S(C)(=O)=O)CC(=O)N1Cc1ccco1 (centres undefined)	2	-4	0	-1	x	1	x	x
SMILES	MBD2 inh	PRMT1 FP inh	UHRF1 binding	LEDGF integ inh	ABHD5 PLIN5 PPI	rCAG binder	UHRF1 DNA bind	MBD2 DBD conf
CCOC(=O)c1c(-n2c(C)cc(C=O)c2C)sc2c1CCCC2	10	-2	2	2	-6	-6	x	x
Cc1ccc(NC(=O)CSc2nnc(-c3ccccc3F)n2-c2ccccc2)c(C)c1	3	-1	3	1	x	-1	x	x
O=C(/C=C/c1cccc(Br)c1)N1CCN(c2ccccn2)CC1	14*	4	35*	-3	-1	-6	4	3
CCC(C)N(C(=O)Cn1nc(Cc2ccncc2)c2ccccc2c1=O)C(C)CC (centres undefined)	4	-2	1	-4	x	-1	x	x
COC(=O)C1C(c2ccccc2)C=CC(c2ccccc2)C1C(=O)O (centres undefined)	44*	-3	2	1	-5	2	8	3
CCOC(=O)c1cnc(Cc2ccccc2)[nH]c1=O	-2	1	-2	1	9	-4	x	x
CN(C)CCNc1ccc(CO)c2sc3ccc(O)cc3c(=O)c12	16*	4	-12	-4	-28	9	12	27*
CNC(=O)c1c(NC(=O)c2ccc(S(=O)(=O)N3CCCCC3)cc2)sc2c1CCN(C(C)C)C2	16*	4	16	-4	10	-6	17	9
C#CCN(Cc1ccco1)C(=O)c1nnc2c3cc(OC)ccc3n(S(=O)(=O)c3ccc(OC)cc3)c2n1	26*	6	1	-3	x	15	6	20*
Cc1ccc(CC(=O)Nc2nc3c(s2)CCCC3)cc1	13*	3	11	-1	-19	10	5	3
COC(=O)c1ccc(C)c(NC(=O)CCSc2ccc(C)cc2)c1	-3	-4	-3	4	-8	-2	x	x
CCCc1nnc(NC(=O)CCC(=O)N2CCN(c3ccccn3)CC2)s1	14*	4	19	0	10	-6	8	4
N#CCSc1ncnc2sc3c(c12)CCC3	14*	4	24*	5	-8	13	7	4
